# Measurements as given in the supplement of paper PMC8728848.
# The full list was thinned out, with the strongest signals kept by preference.
# B1: Gal 3 (Homo sapiens), P17931 (protein)
# chain: MADNFSLHDALSGSGNPNPQGWPGAWGNQPAGAGGYPGASYPGAYPGQAPPGAYPGQAPPGAYHGAPGAYPGAPAPGVYPGPPSGPGAYPSSGQPSAPGAYPATGPYGAPAGPLIVPYNLPLPGGVVPRMLITILGTVKPNANILDFQRGNDVAFHFNPRFNENNRRVIVCNTKLDNNWGREESQSVFPFESGKPFKIQVLVEPDHFKVAVNDAHLLQYNHRVKKLNEISKLGISGDIDLTSASYTMI
# Assays:
# Assay in all cases: glycan array binding signal (z-score within array); higher = stronger binding
# Conditions in all cases: glycan notation: IUPAC condensed, linker removed; mutation: R186S
# [1] = target: Fuc(a1-2)Gal(b1-3)GalNAc(b1-4)[Neu5Ac(a2-3)]Gal(b1-4)Glc
# Procedure, shortened: (§1)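 Columns mapping to the same glycan were averaged after glycan names were converted to IUPAC-condensed notation. The data come from 3228 arrays in the Consortium for Functional Glycomics database, limited to those with an available protein sequence. Binding is reported as a within-array Z-score averaged across arrays of one protein sequence and across linkers.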
# [2] = target: Fuc(a1-2)Gal(b1-4)[Fuc(a1-3)]GlcNAc(b1-2)Man(a1-3)[Fuc(a1-2)Gal(b1-4)[Fuc(a1-3)]GlcNAc(b1-2)Man(a1-6)]Man(b1-4)GlcNAc(b1-4)GlcNAc
# Procedure, shortened: as §1
# [3] = target: Fuc(a1-2)Gal(b1-4)[Fuc(a1-3)]GlcNAc(b1-3)Gal(b1-4)[Fuc(a1-3)]GlcNAc(b1-3)Gal(b1-4)[Fuc(a1-3)]GlcNAc
# Procedure, shortened: as §1
# [4] = target: Fuc(a1-2)[Gal(a1-3)]Gal(b1-3)GlcNAc(b1-2)Man(a1-3)[Fuc(a1-2)[Gal(a1-3)]Gal(b1-3)GlcNAc(b1-2)Man(a1-6)]Man(b1-4)GlcNAc(b1-4)GlcNAc
# Procedure, shortened: as §1
# [5] = target: Fuc(a1-2)[Gal(a1-3)]Gal(b1-4)GlcNAc(b1-2)Man(a1-3)[Fuc(a1-2)[Gal(a1-3)]Gal(b1-4)GlcNAc(b1-2)Man(a1-6)]Man(b1-4)GlcNAc(b1-4)GlcNAc
# Procedure, shortened: as §1
# [6] = target: Fuc(a1-2)[GalNAc(a1-3)]Gal(b1-3)GlcNAc(b1-2)Man(a1-3)[Fuc(a1-2)[GalNAc(a1-3)]Gal(b1-3)GlcNAc(b1-2)Man(a1-6)]Man(b1-4)GlcNAc(b1-4)GlcNAc
# Procedure, shortened: as §1
# [7] = target: Fuc(a1-3)[Gal(b1-4)]GlcNAc(b1-2)Man(a1-3)[Fuc(a1-3)[Gal(b1-4)]GlcNAc(b1-2)Man(a1-6)]Man(b1-4)GlcNAc(b1-4)GlcNAc
# Procedure, shortened: as §1
# Fuc(b1-3)GlcNAc = target: Fuc(b1-3)GlcNAc
# Procedure, shortened: as §1
# [8] = target: Gal(a1-3)Gal(b1-4)[Fuc(a1-3)]GlcNAc(b1-2)Man(a1-3)[Gal(a1-3)Gal(b1-4)[Fuc(a1-3)]GlcNAc(b1-2)Man(a1-6)]Man(b1-4)GlcNAc(b1-4)GlcNAc
# Procedure, shortened: as §1
# [9] = target: Gal(b1-3)GlcNAc(b1-3)GalNAc
# Procedure, shortened: as §1
# [10] = target: Gal(b1-3)[Fuc(a1-4)]GlcNAc(b1-2)Man(a1-3)[Gal(b1-3)[Fuc(a1-4)]GlcNAc(b1-2)Man(a1-6)]Man(b1-4)GlcNAc(b1-4)GlcNAc
# Procedure, shortened: as §1
# [11] = target: Gal(b1-3)[Neu5Ac(a2-6)]GalNAc
# Procedure, shortened: as §1
# [12] = target: Gal(b1-4)GlcNAc(b1-2)Man(a1-3)[Gal(b1-4)GlcNAc(b1-2)Man(a1-6)]Man(b1-4)GlcNAc(b1-4)[Fuc(a1-6)]GlcNAc
# Procedure, shortened: as §1
# [13] = target: Gal(b1-4)GlcNAc(b1-2)Man(a1-6)[Man(a1-3)]Man(b1-4)GlcNAc(b1-4)GlcNAc
# Procedure, shortened: as §1
# [14] = target: Gal(b1-4)GlcNAc(b1-2)[Gal(b1-4)GlcNAc(b1-4)]Man(a1-3)[Gal(b1-4)GlcNAc(b1-2)Man(a1-6)]Man(b1-4)GlcNAc(b1-4)GlcNAc
# Procedure, shortened: as §1
# [15] = target: Gal(b1-4)GlcNAc(b1-3)Gal(b1-3)GlcNAc
# Procedure, shortened: as §1
# [16] = target: GalNAc(b1-4)GlcNAc(b1-2)Man(a1-3)[GalNAc(b1-4)GlcNAc(b1-2)Man(a1-6)]Man(b1-4)GlcNAc(b1-4)GlcNAc
# Procedure, shortened: as §1
# Glc(a1-6)Glc(a1-6)Glc = target: Glc(a1-6)Glc(a1-6)Glc
# Procedure, shortened: as §1
# GlcA(b1-6)Gal = target: GlcA(b1-6)Gal
# Procedure, shortened: as §1
# [17] = target: GlcNAc(a1-4)Gal(b1-4)GlcNAc(b1-3)Gal(b1-4)Glc
# Procedure, shortened: as §1
# [18] = target: GlcNAc(b1-2)Man(a1-3)[GlcNAc(b1-2)Man(a1-6)]Man(b1-4)GlcNAc(b1-4)[Fuc(a1-6)]GlcNAc
# Procedure, shortened: as §1
# GlcNAc(b1-3)Gal = target: GlcNAc(b1-3)Gal
# Procedure, shortened: as §1
# GlcNAc(b1-3)Gal(b1-4)Glc = target: GlcNAc(b1-3)Gal(b1-4)Glc
# Procedure, shortened: as §1
# [19] = target: GlcNAc(b1-6)Gal(b1-4)GlcNAc
# Procedure, shortened: as §1
# GlcNAc(b1-6)GalNAc = target: GlcNAc(b1-6)GalNAc
# Procedure, shortened: as §1
# Kdn(a2-3)Gal(b1-4)Glc = target: Kdn(a2-3)Gal(b1-4)Glc
# Procedure, shortened: as §1
# Kdn(a2-6)Gal(b1-4)GlcNAc = target: Kdn(a2-6)Gal(b1-4)GlcNAc
# Procedure, shortened: as §1
# [20] = target: Man(a1-2)Man(a1-2)Man(a1-3)Man
# Procedure, shortened: as §1
# Man(a1-2)Man(a1-3)Man = target: Man(a1-2)Man(a1-3)Man
# Procedure, shortened: as §1
# [21] = target: Neu5Ac(a2-3)Gal(b1-3)GalNAc(b1-3)Gal(a1-4)Gal(b1-4)Glc
# Procedure, shortened: as §1
binder,measurement,setting,value
B1,glycan array binding signal (z-score),[1],-0.057
same,glycan array binding signal (z-score),[2],0.064
same,glycan array binding signal (z-score),[3],-0.032
same,glycan array binding signal (z-score),[4],19.8
same,glycan array binding signal (z-score),[5],0.619
same,glycan array binding signal (z-score),[6],0.242
same,glycan array binding signal (z-score),[7],0.045
same,glycan array binding signal (z-score),Fuc(b1-3)GlcNAc,-0.041
same,glycan array binding signal (z-score),[8],-0.061
same,glycan array binding signal (z-score),[9],-0.079
same,glycan array binding signal (z-score),[10],0.028
same,glycan array binding signal (z-score),[11],-0.068
same,glycan array binding signal (z-score),[12],-0.086
same,glycan array binding signal (z-score),[13],-0.047
same,glycan array binding signal (z-score),[14],-0.042
same,glycan array binding signal (z-score),[15],-0.007
same,glycan array binding signal (z-score),[16],-0.023
same,glycan array binding signal (z-score),Glc(a1-6)Glc(a1-6)Glc,-0.051
same,glycan array binding signal (z-score),GlcA(b1-6)Gal,-0.057
same,glycan array binding signal (z-score),[17],-0.057
same,glycan array binding signal (z-score),[18],-0.012
same,glycan array binding signal (z-score),GlcNAc(b1-3)Gal,-0.059
same,glycan array binding signal (z-score),GlcNAc(b1-3)Gal(b1-4)Glc,-0.053
same,glycan array binding signal (z-score),[19],-0.076
same,glycan array binding signal (z-score),GlcNAc(b1-6)GalNAc,-0.058
same,glycan array binding signal (z-score),Kdn(a2-3)Gal(b1-4)Glc,-0.004
same,glycan array binding signal (z-score),Kdn(a2-6)Gal(b1-4)GlcNAc,-0.071
same,glycan array binding signal (z-score),[20],-0.067
same,glycan array binding signal (z-score),Man(a1-2)Man(a1-3)Man,-0.024
same,glycan array binding signal (z-score),[21],0.003
